# Laboratory results: PubChem BioAssay AID2283227 (EPA ToxCast)
# Inconclusive results are not listed. Calls of active or inactive are those of the source. The calls were made as follows: active = hit-call score of the fitted dose curve at least 0.9, where 1 is the maximum; inconclusive = response in the unintended direction; inactive = score below 0.9.
# Test system: pig Methylenetetrahydrofolate Reductase (MTHFR), gene 397180
# Assay: NVS_ENZ_pMTHFR: NovaScreen (NVS) Enzymatic Assay for pig Methylenetetrahydrofolate Reductase (MTHFR)
# Protocol: NVS_ENZ_pMTHFR is a biochemical, single-readout assay that uses extracted gene-proteins from Porcine kidney in a tissue-based cell-free assay. Measurements were taken 1 hour after chemical dosing in a 96-well plate.NVS_ENZ_pMTHFR is one of one assay component(s) measured or calculated from the NVS_ENZ_pMTHFR assay. It is designed to make measurements of enzyme activity, a form of enzyme reporter, as detected with scintillation counting signals by Lysate-based radiodetection technology.Data from the assay component NVS_ENZ_pMTHFR was analyzed into 1 assay endpoint. This assay endpoint, NVS_ENZ_pMTHFR, was analyzed in the positive analysis fitting direction relative to DMSO as the negative control and baseline of activity. Using a type of enzyme reporter, loss-of-signal activity can be used to understand changes in the enzymatic activity as they relate to the gene MTHFR. Furthermore, this assay endpoint can be referred to as a primary readout, because this […] where this one serves a enzymatic activity function. To generalize the intended target to other relatable targets, this assay endpoint is annotated to the oxidoreductase intended target family, where the subfamily is methylenetetrahydrofolate reductase.
# Binding assays used specific radioligands (tritiated, iodinated) with non-radioactive competitive displacement ligands in agonist or antagonist protocols (as indicated) and various reference compounds and inhibitors to titrate specific binding to receptors and transporters. Most enzyme assays (CYPs, kinases, phosphatases, proteases, HDACs) used recombinant protein and specific substrates (fluorescence mostly, some colorimetric and radioactive) and inhibitors, followed by a biochemical separation of substrate and product. All assays for the biochemical HTS were initially run in duplicate at a single concentration (10 uM for CYP450 assays and 25 uM for all others). Assay-chemical combinations meeting a pre-defined threshold (e.g., 30% inhibition and other criteria defined below) were then run in singleton concentration-response format with maximum concentration of 20 uM for CYPs and 50 uM for all others. Each assay was run with positive and negative controls, and concurrent controls on every plate. The follow-up (secondary) screen tested active chemical-pairs in concentration series, as well as a few additional assays not tested in the primary screen, some selected negative inactives, and several cases re-run in the concentration series for confirmatory purposes.
SMILES,outcome,AC50
COc1nc(C)nc(NC(=O)NS(=O)(=O)c2ccccc2Cl)n1,inactive,–
CN(C)c1nc(=O)n(C2CCCCC2)c(=O)n1C,inactive,–
N#Cc1c[nH]cc1-c1cccc2c1OC(F)(F)O2,inactive,–
CC(C)(C)C(=O)C(Oc1ccc(Cl)cc1)n1cncn1 (stereo unspecified),inactive,–
CCCCOCN(C(=O)CCl)c1c(CC)cccc1CC,inactive,–
CC(=NC#N)N(C)Cc1ccc(Cl)nc1,inactive,–
COP(=O)(OC)OC=C(Cl)Cl,inactive,–
CC(C)Oc1cc(-n2nc(C(C)(C)C)oc2=O)c(Cl)cc1Cl,inactive,–
COC(=O)c1c(C(F)F)nc(C(F)(F)F)c(C2=NCCS2)c1CC(C)C,–,6.46 µM (active)
CCc1cccc(CC)c1N(COC)C(=O)CCl,inactive,–
CCCCOC(=O)c1ccccc1C(=O)O,inactive,–
